The source of these data is PubChem BioAssay (Tox21).

Several values for one entry are separate records, joined by “and”; a condition that tells them apart may be missing. Equal entries are not always repeated. Records with an inconclusive call do not appear. More than one record can exist for a structure, and the calls need not agree. Activity calls are given as the source filed them. Unless noted, the call rests on the fitted dose curve; in most records, active means well fitted curve in the direction sought with a large enough effect in the repeat runs; inconclusive means weak or mixed curves; inactive means no such curve, though single readings can be large; an effect the other way counts as inactive or inconclusive.

The nature of assay [1]: Human pregnane X receptor (PXR) small molecule agonists, qHTS cell viability counter screen (AID 1346977). Further: nearly all actives have a fitted effect of over 50% in size. Further: potency means the concentration at half of the fitted maximal effect. In outline:
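Same-well viability read: CellTiter-Fluor added after 23 hr compound exposure, fluorescence measured 1 hr later. Cells were PXR-Luc HepG2 seeded at 2,000/well in 5% charcoal-stripped FBS medium, rested 5 hr before dosing at 37 C.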
In general terms: Quantitative high-throughput screening tests each substance at several concentrations.

The nature of assay [2]: Caspase-3/7 induction in HepG2 cells by small molecules, qHTS assay (AID 1346978). Further: nearly all actives have a fitted effect of over 15% in size. Further: potency means the concentration at half of the fitted maximal effect. In outline: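 Wild-type HepG2 cells (2,000/well) were settled 5 h at 37 C, 5% CO2, then exposed to compounds in DMSO for 17 h. Caspase-3/7 activity was read by luminescence 30 min after adding Caspase-Glo 3/7 reagent at room temperature.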
The nature of assay [3]: Caspase-3/7 induction in CHO-K1 cells by small molecules, qHTS cell viability counter screen (AID 1346979). Further: nearly all actives have a fitted effect of over 35% in size. Further: potency means the concentration at half of the fitted maximal effect. In outline:
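Cytotoxicity counter screen: CellTiter-Fluor added to compound-treated wild-type CHO-K1 cells at 16 h (37C, 5% CO2), fluorescence measured 1 h later; same wells as caspase-3/7 measurement.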

Assay [4] is described as follows: Caspase-3/7 induction in CHO-K1 cells by small molecules, qHTS assay (AID 1346980). Further: nearly all actives have a fitted effect of over 15% in size. In outline:
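Wild-type cells were seeded at 1,500 per well and settled 5 hr at 37 C, 5% CO2, then exposed to DMSO-dissolved compounds for 17 hr. Caspase-Glo 3/7 reagent was added, and luminescence was read after 30min at room temperature.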

The nature of assay [5]: Caspase-3/7 induction in HepG2 cells by small molecules, qHTS cell viability counter screen (AID 1346981). Further: nearly all actives have a fitted effect of over 30% in size. Further: potency means the concentration at half of the fitted maximal effect. In outline: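 Wild-type HepG2 cells, 2,000/well, settled 5 hr at 37 C, 5% CO2 before compound addition. Viability read by CellTiter-Fluor fluorescence, reagent added after 16 hr compound exposure, then 1 hr at 37C, in the same wells as the caspase read.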
The target of assay [6] is Nuclear receptor subfamily 1 group I member 2 (Homo sapiens) (UniProt O75469). Put plainly: Human pregnane X receptor (PXR) small molecule agonists, qHTS assay (AID 1346982). Further: nearly all actives have a fitted effect of over 35% in size. Further: potency means the concentration at half of the fitted maximal effect. In outline: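 PXR-Luc HepG2 reporter cells (CYP3A4-driven luciferase) in 5% charcoal-stripped FBS medium, plated 5 h before compound addition, then treated 24 h at 37C. Luciferase read by ONE-Glo luminescence after 30 min at room temperature.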
Nuclear receptor subfamily 1 group I member 2 (Homo sapiens), sequence (O75469 whole entry, looked up): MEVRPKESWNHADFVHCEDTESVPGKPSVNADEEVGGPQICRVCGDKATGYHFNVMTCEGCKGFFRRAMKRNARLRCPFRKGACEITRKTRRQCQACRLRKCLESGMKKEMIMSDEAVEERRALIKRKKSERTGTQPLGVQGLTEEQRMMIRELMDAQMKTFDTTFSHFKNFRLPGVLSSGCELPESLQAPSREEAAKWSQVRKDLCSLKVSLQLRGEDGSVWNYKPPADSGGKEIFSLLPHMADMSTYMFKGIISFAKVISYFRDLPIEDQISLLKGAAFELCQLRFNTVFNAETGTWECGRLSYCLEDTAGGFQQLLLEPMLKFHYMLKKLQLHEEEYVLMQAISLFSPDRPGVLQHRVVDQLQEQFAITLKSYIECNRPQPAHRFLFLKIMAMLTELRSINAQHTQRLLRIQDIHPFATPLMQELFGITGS

In assay [7] the target is Acetylcholinesterase (Homo sapiens) (UniProt P22303). Put plainly: Acetylcholinesterase (AChE) small molecule antagonists: colormetric cell-based qHTS assay (AID 1347395; calls by dose curve; further: nearly all actives have a fitted effect of over 30% in size; further: potency means the concentration at half of the fitted maximal effect). In outline: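 Colorimetric readout: DTNB quantifies thiocholine from acetylthiocholine hydrolysed by endogenous AChE of SH-SY5Y cells (2,000/well, plated overnight). Compound pretreatment 30 min, substrate incubation 90 min, both 37 C.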
Acetylcholinesterase (Homo sapiens), sequence (P22303 whole entry, looked up): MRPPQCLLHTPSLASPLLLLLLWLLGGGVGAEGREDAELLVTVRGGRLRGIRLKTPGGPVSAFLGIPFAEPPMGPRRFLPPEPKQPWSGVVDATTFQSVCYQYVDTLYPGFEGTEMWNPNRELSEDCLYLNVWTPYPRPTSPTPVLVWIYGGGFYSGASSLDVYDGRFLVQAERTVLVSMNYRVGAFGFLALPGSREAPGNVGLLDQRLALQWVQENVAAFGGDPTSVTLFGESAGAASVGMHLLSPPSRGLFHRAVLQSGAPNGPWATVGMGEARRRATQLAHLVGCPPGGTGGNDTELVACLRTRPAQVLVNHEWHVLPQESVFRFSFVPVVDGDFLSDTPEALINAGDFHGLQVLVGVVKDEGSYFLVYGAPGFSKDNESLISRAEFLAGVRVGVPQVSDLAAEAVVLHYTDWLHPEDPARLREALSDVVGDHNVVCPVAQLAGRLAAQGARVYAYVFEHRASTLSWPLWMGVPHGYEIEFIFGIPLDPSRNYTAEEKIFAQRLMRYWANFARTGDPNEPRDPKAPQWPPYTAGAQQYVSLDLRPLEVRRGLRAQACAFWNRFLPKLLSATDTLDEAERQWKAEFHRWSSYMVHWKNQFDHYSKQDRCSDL

Assay [8] has the same target. Put plainly: Acetylcholinesterase (AChE) small molecule antagonists: enzyme-based qHTS assay (AID 1347397; calls by dose curve; further: nearly all actives have a fitted effect of over 55% in size; further: potency means the concentration at half of the fitted maximal effect). To be noted: Potency: AChE enzyme activity inhibition. In outline:
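Human recombinant acetylcholinesterase; substrate acetylthiocholine; thiocholine quantified with DTNB (colorimetric). Compound preincubation 30 min RT; reaction 10 min RT.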

The target is the same in assay [9]. Put plainly: Acetylcholinesterase (AChE) small molecule antagonists: fluorescence cell-based qHTS assay (AID 1347398; calls by dose curve; further: nearly all actives have a fitted effect of over 50% in size; further: potency means the concentration at half of the fitted maximal effect). To be noted: Potency: AChE activity. In outline:
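Thiocholine generated from acetylthiocholine by SH-SY5Y cell AChE is detected with Thiolite Green (Ex/Em 490/520 nm) after 40 min at room temperature, following 30 min compound pretreatment at 37 C.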

Assay [10] shares this target. The assay can be described thus: Acetylcholinesterase (AChE) small molecule antagonists: enzyme-based qHTS assay with human liver microsomes (AID 1347399; calls by dose curve; further: nearly all actives have a fitted effect of over 60% in size). To be noted: Potency: qHTS inhibition. In outline: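 Recombinant human AChE (50 mU/mL in the enzyme mix) and human liver microsomes (0.25 mg/mL final) were preincubated with compound and NADPH (0.25 mg/mL final) for 30 min at 37 C. Acetylthiocholine/DTNB was then added; thiocholine was read colorimetrically after 10 min at room temperature.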

For assay [11], the target named is Cytochrome P450 2D6 (Homo sapiens) (UniProt P10635). The assay can be described thus: Cytochrome P450 Family 2 Subfamily D Member 6 (CYP2D6) small molecule antagonists: luciferase reporter qHTS assay (AID 1671196). Further: nearly all actives have a fitted effect of over 50% in size. Further: potency means the concentration at half of the fitted maximal effect. On activity change, negative = inhibition: series mostly up to about 120 µM. In outline:
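Cell-free P450-Glo system: CYP2D6 with proluciferin substrate was pre-incubated with compound for 10 min, then reacted with NADPH regeneration for 1 h at room temperature. Luciferin product was detected after 20 min, and data were reported as relative luminescence units.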
Background: Reporter assays use an easily measured gene product as a stand-in for the process of interest.

In assay [12] the target is Cytochrome P450 2C19 (Homo sapiens) (UniProt P33261). The assay can be described thus: Cytochrome P450 Family 2 Subfamily C Member 19 (CYP2C19) small molecule antagonists: luciferase reporter qHTS assay (AID 1671197). Further: nearly all actives have a fitted effect of over 65% in size. Further: potency means the concentration at half of the fitted maximal effect. On activity change, negative = inhibition: series mostly up to about 120 µM. In outline:
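Inhibition of CYP2C19 was scored from loss of luminescence in a P450-Glo proluciferin substrate assay, NADPH-started and run 1 h at 37C, with ketoconazole as positive control.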

In assay [13] the target is Cytochrome P450 2C9 (Homo sapiens) (UniProt P11712). Put plainly: Cytochrome P450 Family 2 Subfamily C Member 9 (CYP2C9) small molecule antagonists: luciferase reporter qHTS assay (AID 1671198). Further: nearly all actives have a fitted effect of over 50% in size. Further: potency means the concentration at half of the fitted maximal effect. On activity change, negative = inhibition: series mostly up to about 120 µM. In outline: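 CYP2C9 activity was measured with a P450-Glo proluciferin substrate. Enzyme–substrate mix was held with compound for 10 min at room temperature, then NADPH regeneration solution was added for 1 h at 37C. Luciferin product was read as luminescence.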

The target of assay [14] is Cytochrome P450 1A2 (Homo sapiens) (UniProt P05177). The assay can be described thus: Cytochrome P450 Family 1 Subfamily A Member 2 (CYP1A2) small molecule antagonists: luciferase reporter qHTS assay (AID 1671199). Further: nearly all actives have a fitted effect of over 50% in size. Further: potency means the concentration at half of the fitted maximal effect. On activity change, negative = inhibition: series mostly up to about 120 µM. In outline: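 P450-Glo CYP1A2 enzyme–proluciferin substrate mix with compound 10 min at room temperature, then NADPH regeneration 1 h at room temperature. Luciferin detection reagent added, luminescence read after 20 min; furafylline positive control.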
Cytochrome P450 1A2 (Homo sapiens), sequence (P05177 whole entry, looked up): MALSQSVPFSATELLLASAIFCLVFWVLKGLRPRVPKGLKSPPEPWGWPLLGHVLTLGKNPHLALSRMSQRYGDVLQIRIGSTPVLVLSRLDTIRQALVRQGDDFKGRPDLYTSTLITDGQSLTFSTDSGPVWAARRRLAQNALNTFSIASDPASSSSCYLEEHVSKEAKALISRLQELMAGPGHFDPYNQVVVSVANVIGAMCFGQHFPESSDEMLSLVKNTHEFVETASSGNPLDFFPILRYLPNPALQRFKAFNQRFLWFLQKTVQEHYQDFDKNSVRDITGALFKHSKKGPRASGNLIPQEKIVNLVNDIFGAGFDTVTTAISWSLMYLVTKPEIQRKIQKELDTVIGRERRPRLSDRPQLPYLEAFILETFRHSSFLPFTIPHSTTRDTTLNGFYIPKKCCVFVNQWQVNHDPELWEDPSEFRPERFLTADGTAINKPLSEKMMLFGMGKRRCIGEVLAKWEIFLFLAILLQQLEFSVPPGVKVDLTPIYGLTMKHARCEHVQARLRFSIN

The target in assay [15] is Voltage-gated inwardly rectifying potassium channel KCNH2 (Homo sapiens) (UniProt Q12809). The assay can be described thus: Human Ether-a-go-go-Related Gene (hERG) channel small molecule antagonists: fluorescence cell-based qHTS assay (AID 1671200). In outline: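 Thallium flux as potassium surrogate: FluxOR II dye loaded 1 h at room temperature into hERG-expressing U2OS cells, then stimulus buffer added after 10 min. Kinetic 480 nm excitation/540 nm emission read, 2 min.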
Voltage-gated inwardly rectifying potassium channel KCNH2 (Homo sapiens), sequence (Q12809 whole entry, looked up): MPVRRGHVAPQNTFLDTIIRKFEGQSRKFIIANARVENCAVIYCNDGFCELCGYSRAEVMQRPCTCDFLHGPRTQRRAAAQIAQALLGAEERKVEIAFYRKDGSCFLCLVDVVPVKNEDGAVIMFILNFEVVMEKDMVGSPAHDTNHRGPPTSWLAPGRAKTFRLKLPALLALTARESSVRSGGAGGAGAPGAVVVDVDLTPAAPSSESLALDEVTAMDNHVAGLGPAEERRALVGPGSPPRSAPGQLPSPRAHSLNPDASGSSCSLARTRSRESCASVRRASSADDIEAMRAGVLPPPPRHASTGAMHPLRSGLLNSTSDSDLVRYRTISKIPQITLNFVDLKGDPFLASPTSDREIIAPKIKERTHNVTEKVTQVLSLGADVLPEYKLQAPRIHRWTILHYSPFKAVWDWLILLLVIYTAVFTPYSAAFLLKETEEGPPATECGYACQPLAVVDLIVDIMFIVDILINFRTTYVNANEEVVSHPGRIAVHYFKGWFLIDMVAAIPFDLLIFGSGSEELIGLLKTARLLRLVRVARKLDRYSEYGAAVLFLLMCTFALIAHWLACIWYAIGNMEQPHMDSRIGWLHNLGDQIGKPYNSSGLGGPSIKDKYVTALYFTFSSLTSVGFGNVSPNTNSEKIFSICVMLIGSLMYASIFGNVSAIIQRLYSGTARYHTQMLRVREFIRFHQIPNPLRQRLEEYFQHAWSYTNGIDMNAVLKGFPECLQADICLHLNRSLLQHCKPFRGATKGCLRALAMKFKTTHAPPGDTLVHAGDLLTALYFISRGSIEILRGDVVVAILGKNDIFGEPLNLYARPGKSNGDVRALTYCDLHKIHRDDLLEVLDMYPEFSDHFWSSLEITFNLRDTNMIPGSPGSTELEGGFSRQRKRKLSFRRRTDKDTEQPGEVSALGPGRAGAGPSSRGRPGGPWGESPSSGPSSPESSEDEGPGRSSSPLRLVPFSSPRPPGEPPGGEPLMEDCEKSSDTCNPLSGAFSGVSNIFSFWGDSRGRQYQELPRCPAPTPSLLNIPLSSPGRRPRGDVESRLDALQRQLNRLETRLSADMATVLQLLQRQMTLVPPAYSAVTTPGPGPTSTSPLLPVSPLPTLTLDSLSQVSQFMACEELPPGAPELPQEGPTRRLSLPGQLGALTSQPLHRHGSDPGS
(Block of hERG is tested as a sign of cardiac risk.)

The target in assay [16] is Nuclear receptor subfamily 1 group I member 2 (Rattus norvegicus) (UniProt Q9R1A7). The assay can be described thus: Rat pregnane X receptor (rPXR) activation by small molecules, qHTS assay (AID 1346983). Further: nearly all actives have a fitted effect of over 20% in size. To be noted: rPXR luciferase reporter cells, One-Glo luminescence, 24 h; stronger effect = higher value. In outline:
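Cell-based rPXR luciferase reporter assay, 2,000 cells per well, rested 5hr at 37 C before compound addition in DMSO, then 24 hr at 37 C. One-Glo reagent was added and luminescence read after 30 min at room temperature.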

In assay [17] the target is Nuclear receptor subfamily 1 group I member 2 (Homo sapiens) (UniProt O75469). Put plainly: CYP3A4 induction through human pregnane X receptor (PXR) by small molecules, qHTS assay (AID 1346984). Further: nearly all actives have a fitted effect of over 40% in size. Further: potency means the concentration at half of the fitted maximal effect. In outline: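 DPX-2 HepG2 cells carrying a PXR response element and CYP3A4-promoter luciferase construct, treated with compounds 24 hr at 37C. Then P450-Glo CYP3A4 Luciferin-IPA substrate (3uM final) for 3 hr at 37C, One-Glo added, luminescence read.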

Assay [18] has the same target. The assay can be described thus: Human pregnane X receptor (PXR) activation by small molecules, qHTS assay (AID 1346985). Further: nearly all actives have a fitted effect of over 40% in size. In outline: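 DPX-2 cells (HepG2 co-transfected with a PXR response element and a CYP3A4-promoter luciferase construct) were seeded at 2,000 per well, rested 5 hr at 37C, then exposed to DMSO-dissolved compounds for 24 hr. Activation was read as luciferase luminescence.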

In assay [19] the target is Cytochrome P450 3A4 (Homo sapiens) (UniProt P08684). Put plainly: Cytochrome P450 Family 3 Subfamily A Member 4 (CYP3A4) small molecule antagonists: luciferase reporter qHTS assay (AID 1671201). In outline: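 Recombinant human CYP3A4 converts a proluciferin substrate to luciferin over 1 h at room temperature after NADPH regeneration solution is added (compound preincubated 10 min); detection reagent stops reaction, luminescence read 20 min later as relative units.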
Cytochrome P450 3A4 (Homo sapiens), sequence (P08684 whole entry, looked up): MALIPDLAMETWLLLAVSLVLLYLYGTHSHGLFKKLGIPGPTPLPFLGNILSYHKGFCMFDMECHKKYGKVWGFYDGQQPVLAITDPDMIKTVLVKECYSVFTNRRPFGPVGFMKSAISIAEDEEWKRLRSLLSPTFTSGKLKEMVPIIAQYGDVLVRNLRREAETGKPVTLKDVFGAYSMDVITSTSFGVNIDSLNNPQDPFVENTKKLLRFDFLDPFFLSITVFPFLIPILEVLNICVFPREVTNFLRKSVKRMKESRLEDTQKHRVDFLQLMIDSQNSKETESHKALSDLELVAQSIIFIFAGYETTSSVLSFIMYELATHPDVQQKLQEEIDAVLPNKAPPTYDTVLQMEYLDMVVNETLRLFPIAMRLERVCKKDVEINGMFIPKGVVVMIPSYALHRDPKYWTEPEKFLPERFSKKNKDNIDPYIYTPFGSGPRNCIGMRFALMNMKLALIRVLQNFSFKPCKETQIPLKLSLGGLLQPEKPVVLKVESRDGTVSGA
On the % scale 0 is the no-effect control and ±100 the full control effect.

Nuclear receptor subfamily 1 group I member 2 (Rattus norvegicus), sequence (Q9R1A7 whole entry, looked up): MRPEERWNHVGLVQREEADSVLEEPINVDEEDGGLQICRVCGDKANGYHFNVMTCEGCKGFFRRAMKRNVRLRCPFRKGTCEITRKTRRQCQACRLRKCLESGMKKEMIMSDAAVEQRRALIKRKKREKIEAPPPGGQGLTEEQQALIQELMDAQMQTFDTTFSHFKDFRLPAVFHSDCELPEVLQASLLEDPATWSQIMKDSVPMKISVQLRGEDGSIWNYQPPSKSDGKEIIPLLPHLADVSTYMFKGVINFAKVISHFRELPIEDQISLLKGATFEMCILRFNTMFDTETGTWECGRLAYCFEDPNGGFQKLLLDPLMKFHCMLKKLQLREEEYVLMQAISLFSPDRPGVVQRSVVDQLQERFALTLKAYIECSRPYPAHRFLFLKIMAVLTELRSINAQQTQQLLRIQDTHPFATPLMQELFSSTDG
Cytochrome P450 2C19 (Homo sapiens), sequence (P33261 whole entry, looked up): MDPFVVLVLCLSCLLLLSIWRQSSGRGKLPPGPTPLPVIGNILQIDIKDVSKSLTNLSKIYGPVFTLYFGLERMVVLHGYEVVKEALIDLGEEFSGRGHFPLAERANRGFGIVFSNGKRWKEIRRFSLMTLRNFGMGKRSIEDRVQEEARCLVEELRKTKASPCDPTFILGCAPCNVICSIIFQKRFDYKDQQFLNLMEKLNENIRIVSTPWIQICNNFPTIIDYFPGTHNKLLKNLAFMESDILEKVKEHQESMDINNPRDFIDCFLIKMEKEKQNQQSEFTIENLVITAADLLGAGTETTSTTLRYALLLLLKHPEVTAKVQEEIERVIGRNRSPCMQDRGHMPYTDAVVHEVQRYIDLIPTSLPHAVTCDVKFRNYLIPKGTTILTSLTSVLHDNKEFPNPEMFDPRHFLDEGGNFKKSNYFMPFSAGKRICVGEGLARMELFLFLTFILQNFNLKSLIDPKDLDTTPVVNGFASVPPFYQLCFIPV
Cytochrome P450 2D6 (Homo sapiens), sequence (P10635 whole entry, looked up): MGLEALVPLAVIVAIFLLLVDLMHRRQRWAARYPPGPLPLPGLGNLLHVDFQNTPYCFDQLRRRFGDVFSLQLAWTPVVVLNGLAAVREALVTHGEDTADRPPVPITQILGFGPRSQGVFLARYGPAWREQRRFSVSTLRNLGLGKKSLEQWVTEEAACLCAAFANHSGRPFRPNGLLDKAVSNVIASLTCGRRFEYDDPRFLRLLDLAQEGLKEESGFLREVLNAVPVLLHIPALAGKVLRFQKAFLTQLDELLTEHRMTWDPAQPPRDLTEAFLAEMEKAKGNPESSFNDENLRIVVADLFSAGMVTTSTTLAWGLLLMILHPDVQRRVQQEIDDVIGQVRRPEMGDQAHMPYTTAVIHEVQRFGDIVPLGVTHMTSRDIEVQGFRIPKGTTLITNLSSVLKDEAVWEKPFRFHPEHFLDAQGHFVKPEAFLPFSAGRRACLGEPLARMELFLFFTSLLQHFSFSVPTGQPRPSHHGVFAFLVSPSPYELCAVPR

As to `CCNc1nc(Cl)nc(NC(C)(C)C#N)n1`, the Potency entry in assay [1], in assay [2], in [3], in assay [4], in assay [5] and in [7] was “inactive” each time. Besides, the Potency result in assay [8], in assay [9], in assay [10], in [11], in assay [12] and in assay [13] was “inactive” in each case. Also, the Potency entry in assay [15] is “inactive”. Besides, the Potency in assay [6] was 61.1 µM (active); in assay [14] it was 39.9 µM (active).
With `CC[n+]1c(-c2ccccc2)c2cc(N)ccc2c2ccc(N)cc21`, the Potency in assay [1] was 27.2 µM (active); in assay [3] it was 60.8 µM (active) and 29.8 µM (active); in [5], 38.4 µM (active) and 23.7 µM (active); in assay [7] it was 31.6 µM (active) and 19.5 µM (active); in [8], 79.3 µM (active); in [9] it was 31.6 µM (active) and 12.3 µM (active). The Potency is 562 nM (active) and 2.19 µM (active) in [11]; 7.07 µM (active) and 5.49 µM (active) in [12]; 35.4 µM (active) and 30.9 µM (active) in assay [13]; 9.99 µM (active) and 10.2 µM (active) in assay [14]. Moreover, the Potency result in assay [2], in assay [4], in [6], in [17], in assay [10] and in [15] was “inactive” throughout. Moreover, the max activation in assay [16] was -4.94% (inactive) and -4.01% (inactive). The call in [18] was inactive.
With `c1ccc2c(c1)Nc1ccccc1S2`, the Potency entry in assay [1], in assay [2], in assay [4], in assay [5], in assay [7] and in [8] was “inactive” in each case. Moreover, the Potency entry in assay [9], in assay [10], in assay [11], in assay [13] and in assay [15] was “inactive” in each case. Also, the Potency in assay [3] was 68.6 µM (active) and inactive; in assay [6], 27.3 µM (active); in assay [17] it was 0.708 µM (active); in [12], 2.24 µM (active) and 8.71 µM (active); in [14], 731 nM (active) and 645 nM (active). In [16], the max activation was -0.408% (inactive). The result in [18] was inactive.
Take `ClC(Cl)(Cl)Br`: the Potency result in [1], in assay [2], in [3], in assay [4], in assay [5] and in [6] was “inactive” each time. For the same compound, the Potency result in assay [7], in [8], in [9], in assay [10], in assay [11] and in assay [14] was “inactive” each time. For the same compound, the Potency entry in assay [15] and in assay [19] was “inactive” each time. Also, the Potency in [12] is 39.4 µM (active). The activity change, negative = inhibition is 17.8% [at 23.6 µM] (inactive) in assay [12] and -6.85% [at 23.6 µM] (inactive) in assay [13].
Regarding `Oc1ccc(Cl)cc1Cc1ccccc1`, the Potency is 70.8 µM (active) and inactive in assay [1]; 53.6 µM (active) in assay [2]; 55.1 µM (active) in assay [3]; 61.9 µM (active) and inactive in assay [5]; 61.1 µM (active) and 19.6 µM (active) and inactive in assay [6]; 67.8 µM (active) and inactive in assay [11]. For the same compound, the Potency in [12] is 3.56 µM (active) and 1.61 µM (active) and 2.19 µM (active); in assay [13], 25.2 µM (active) and 12.1 µM (active) and 9.77 µM (active); in assay [14], 44.8 µM (active) and 33 µM (active) and 30.9 µM (active). For the same compound, the Potency result in [4], in assay [17], in assay [7], in assay [8], in [9] and in assay [10] was “inactive” throughout. The Potency result in assay [15] and in assay [19] was “inactive” throughout. Besides, in assay [16], the max activation was -2.22% (inactive). For the same compound, in assay [18], the compound was called inactive.
